The text below walks through data of paper PMC9911399, “Two distinct binding modes provide the RNA-binding protein RbFox with extraordinary sequence specificity”.

Changes are numbered by the printed parent chain; changes in the protein carry UniProt numbers. Whole data set: some 16,000 sequences, median “ka relative to ugcaugu” near 0.096, cut for the highest 2% near 0.35. The list comes from a sample in which the highest values are over-represented; it also holds similar and randomly drawn sequences.

The chains are these.
T1: RBFOX1 RRM RbFoxmut (Fox-RRM*) (Homo sapiens, UniProt Q9NWB1 109-208, R118D;E147R;N151S;E152T)
T1 sequence: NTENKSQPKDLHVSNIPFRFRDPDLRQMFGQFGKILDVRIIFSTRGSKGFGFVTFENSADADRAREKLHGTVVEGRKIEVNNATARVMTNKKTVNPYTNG

B1: UCCCACC (DNA:RNA)
RNA: GGGAGACCGGAAUUCAGAUUGUCCUCCCACCUUAAAUCCCGUCGUAGCCACCA
DNA 1: CAATCTGAATTCCGGTCTCCC
DNA 2: TGGTGGCTACGACGGGATT
B2: GAGACGU (DNA:RNA)
RNA: GGGAGACCGGAAUUCAGAUUGUCCGAGACGUUUAAAUCCCGUCGUAGCCACCA
DNA 1: CAATCTGAATTCCGGTCTCCC
DNA 2: TGGTGGCTACGACGGGATT
B3: CGUCCCU (DNA:RNA)
RNA: B2 RNA with G25C, A26G, G27U, A28C, G30C
DNA 1: CAATCTGAATTCCGGTCTCCC
DNA 2: TGGTGGCTACGACGGGATT
B4: ACGGCGC (DNA:RNA)
RNA: B2 RNA with G25A, A26C, A28G, U31C
DNA 1: CAATCTGAATTCCGGTCTCCC
DNA 2: TGGTGGCTACGACGGGATT
B5: AGAGAUA (DNA:RNA)
RNA: B1 RNA with U25A, C26G, C27A, C28G, C30U, C31A
DNA 1: CAATCTGAATTCCGGTCTCCC
DNA 2: TGGTGGCTACGACGGGATT
B6: AAUCCAU (DNA:RNA)
RNA: B2 RNA with G25A, G27U, A28C, G30A
DNA 1: CAATCTGAATTCCGGTCTCCC
DNA 2: TGGTGGCTACGACGGGATT
B7: GGAAACG (DNA:RNA)
RNA: B2 RNA with A26G, G27A, C29A, G30C, U31G
DNA 1: CAATCTGAATTCCGGTCTCCC
DNA 2: TGGTGGCTACGACGGGATT
B8: ACGCCAA (DNA:RNA)
RNA: B2 RNA with G25A, A26C, A28C, G30A, U31A
DNA 1: CAATCTGAATTCCGGTCTCCC
DNA 2: TGGTGGCTACGACGGGATT
B9: GUCAUCA (DNA:RNA)
RNA: B2 RNA with A26U, G27C, C29U, G30C, U31A
DNA 1: CAATCTGAATTCCGGTCTCCC
DNA 2: TGGTGGCTACGACGGGATT
B10: GUUAUCA (DNA:RNA)
RNA: B2 RNA with A26U, G27U, C29U, G30C, U31A
DNA 1: CAATCTGAATTCCGGTCTCCC
DNA 2: TGGTGGCTACGACGGGATT
B11: GAACCAG (DNA:RNA)
RNA: B2 RNA with G27A, A28C, G30A, U31G
DNA 1: CAATCTGAATTCCGGTCTCCC
DNA 2: TGGTGGCTACGACGGGATT
B12: GGCGUUG (DNA:RNA)
RNA: B2 RNA with A26G, G27C, A28G, C29U, G30U, U31G
DNA 1: CAATCTGAATTCCGGTCTCCC
DNA 2: TGGTGGCTACGACGGGATT
B13: CGAUCGA (DNA:RNA)
RNA: B2 RNA with G25C, A26G, G27A, A28U, U31A
DNA 1: CAATCTGAATTCCGGTCTCCC
DNA 2: TGGTGGCTACGACGGGATT
B14: GAUCGAA (DNA:RNA)
RNA: B2 RNA with G27U, A28C, C29G, G30A, U31A
DNA 1: CAATCTGAATTCCGGTCTCCC
DNA 2: TGGTGGCTACGACGGGATT
B15: GAAUCGA (DNA:RNA)
RNA: B2 RNA with G27A, A28U, U31A
DNA 1: CAATCTGAATTCCGGTCTCCC
DNA 2: TGGTGGCTACGACGGGATT
B16: GAAUCAG (DNA:RNA)
RNA: B2 RNA with G27A, A28U, G30A, U31G
DNA 1: CAATCTGAATTCCGGTCTCCC
DNA 2: TGGTGGCTACGACGGGATT
B17: CCCGGCG (DNA:RNA)
RNA: B1 RNA with U25C, C28G, A29G, C31G
DNA 1: CAATCTGAATTCCGGTCTCCC
DNA 2: TGGTGGCTACGACGGGATT
B18: GAUUCAG (DNA:RNA)
RNA: B2 RNA with G27U, A28U, G30A, U31G
DNA 1: CAATCTGAATTCCGGTCTCCC
DNA 2: TGGTGGCTACGACGGGATT
B19: GGCGUCG (DNA:RNA)
RNA: B1 RNA with U25G, C26G, C28G, A29U, C31G
DNA 1: CAATCTGAATTCCGGTCTCCC
DNA 2: TGGTGGCTACGACGGGATT
B20: GGAAUCA (DNA:RNA)
RNA: B2 RNA with A26G, G27A, C29U, G30C, U31A
DNA 1: CAATCTGAATTCCGGTCTCCC
DNA 2: TGGTGGCTACGACGGGATT
B21: AGGUGCA (DNA:RNA)
RNA: B2 RNA with G25A, A26G, A28U, C29G, G30C, U31A
DNA 1: CAATCTGAATTCCGGTCTCCC
DNA 2: TGGTGGCTACGACGGGATT
B22: GUAUUCU (DNA:RNA)
RNA: B2 RNA with A26U, G27A, A28U, C29U, G30C
DNA 1: CAATCTGAATTCCGGTCTCCC
DNA 2: TGGTGGCTACGACGGGATT
B23: UCCUAGU (DNA:RNA)
RNA: B1 RNA with C28U, C30G, C31U
DNA 1: CAATCTGAATTCCGGTCTCCC
DNA 2: TGGTGGCTACGACGGGATT
B24: UUCUCAG (DNA:RNA)
RNA: B1 RNA with C26U, C28U, A29C, C30A, C31G
DNA 1: CAATCTGAATTCCGGTCTCCC
DNA 2: TGGTGGCTACGACGGGATT
B25: CGGCGAA (DNA:RNA)
RNA: B2 RNA with G25C, A26G, A28C, C29G, G30A, U31A
DNA 1: CAATCTGAATTCCGGTCTCCC
DNA 2: TGGTGGCTACGACGGGATT
B26: GUUUAAG (DNA:RNA)
RNA: B2 RNA with A26U, G27U, A28U, C29A, G30A, U31G
DNA 1: CAATCTGAATTCCGGTCTCCC
DNA 2: TGGTGGCTACGACGGGATT
B27: UCCCAUG (DNA:RNA)
RNA: B1 RNA with C30U, C31G
DNA 1: CAATCTGAATTCCGGTCTCCC
DNA 2: TGGTGGCTACGACGGGATT
B28: GGCGAUG (DNA:RNA)
RNA: B1 RNA with U25G, C26G, C28G, C30U, C31G
DNA 1: CAATCTGAATTCCGGTCTCCC
DNA 2: TGGTGGCTACGACGGGATT
B29: GUCGAUG (DNA:RNA)
RNA: B1 RNA with U25G, C26U, C28G, C30U, C31G
DNA 1: CAATCTGAATTCCGGTCTCCC
DNA 2: TGGTGGCTACGACGGGATT
B30: CGUCCCG (DNA:RNA)
RNA: B1 RNA with U25C, C26G, C27U, A29C, C31G
DNA 1: CAATCTGAATTCCGGTCTCCC
DNA 2: TGGTGGCTACGACGGGATT
B31: GUCGUCG (DNA:RNA)
RNA: B1 RNA with U25G, C26U, C28G, A29U, C31G
DNA 1: CAATCTGAATTCCGGTCTCCC
DNA 2: TGGTGGCTACGACGGGATT
B32: GGAAUCG (DNA:RNA)
RNA: B2 RNA with A26G, G27A, C29U, G30C, U31G
DNA 1: CAATCTGAATTCCGGTCTCCC
DNA 2: TGGTGGCTACGACGGGATT
B33: GAUGUCG (DNA:RNA)
RNA: B2 RNA with G27U, A28G, C29U, G30C, U31G
DNA 1: CAATCTGAATTCCGGTCTCCC
DNA 2: TGGTGGCTACGACGGGATT

The target of this test is T1, RBFOX1 RRM RbFoxmut (Fox-RRM*). In words: EMSA; HiTS-Eq, 1 nM pool, 10 min; buffer printed only for the single-RNA assays: 10 mM Tris pH 7.5, 150 mM NaCl, 3.4 mM EDTA, 0.001% NP-40, 30 C. To be noted: tags: His6 N-terminal (pET28a); label: 5' 32P. An outline of the steps:
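Relative association constants, normalised to the cognate motif, were derived by comparing read counts of each RNA species with those of the control reaction. The RNA sequenced was the free fraction, separated by 8% native PAGE after a 10 min equilibration in 50 µL of 1 nM 5′-radiolabelled RNA (7 randomized nucleotides) with increasing concentrations of purified wild-type or mutant RbFox RRM.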
For orientation: In EMSA bound probe runs differently from free probe, usually more slowly.
In the case of B1, the binding signal was 0.0864 KA relative to UGCAUGU. The same measure for B2: 0.0818 KA relative to UGCAUGU; for B3: 0.0565 KA relative to UGCAUGU. Regarding B4, the binding signal is 0.119 KA relative to UGCAUGU. For the molecule B5, the binding signal is 0.15 KA relative to UGCAUGU. The same measure for B6: 0.074 KA relative to UGCAUGU; for B7: 0.0703 KA relative to UGCAUGU. The same measure for B8: 0.0795 KA relative to UGCAUGU. For B9 the value was 0.129 KA relative to UGCAUGU. B10: the binding signal is 0.18 KA relative to UGCAUGU. The same measure for B11: 0.105 KA relative to UGCAUGU; for B12: 0.367 KA relative to UGCAUGU; for B13: 0.0748 KA relative to UGCAUGU. On to B14, for which the binding signal is 0.113 KA relative to UGCAUGU. For the molecule B15, the binding signal was 0.561 KA relative to UGCAUGU. For the molecule B16, the binding signal is 0.389 KA relative to UGCAUGU.

Turning to B17, the binding signal was 0.098 KA relative to UGCAUGU. The same measure for B18: 0.155 KA relative to UGCAUGU; for B19: 0.203 KA relative to UGCAUGU. The same measure for B20: 0.426 KA relative to UGCAUGU; for B21: 0.21 KA relative to UGCAUGU; for B22: 0.0952 KA relative to UGCAUGU. For B23 the value was 0.117 KA relative to UGCAUGU; for B24, 0.0887 KA relative to UGCAUGU. Take B25: the binding signal was 0.0938 KA relative to UGCAUGU.

With B26, the binding signal was 0.131 KA relative to UGCAUGU. For B27 the value was 0.0994 KA relative to UGCAUGU.

For B28, the binding signal was 0.404 KA relative to UGCAUGU.

For B29, the binding signal is 0.141 KA relative to UGCAUGU.

Take B30: the binding signal was 0.0717 KA relative to UGCAUGU. The same measure for B31: 0.15 KA relative to UGCAUGU; for B32: 0.387 KA relative to UGCAUGU; for B33: 0.145 KA relative to UGCAUGU.
